The panel holds about 83,000 compounds, 20% with a hit somewhere; the sample as a whole holds those more often.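 The test compound was applied at a single concentration to cells in 96-well plates for 48 hours, and percent growth was recorded.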 The source made the active and inactive calls. How the source made its calls: active means growth percent below 10; inactive means the rest.
What was measured:
Assay in all cases: NCI-60 one-dose screen, 48 h (100 = growth as untreated, 0 = no growth, -100 = all killed)
Conditions in all cases: 10 µM unless noted
NCI-H23 lung = system: NCI-H23 lung
NCI-H226 lung = system: NCI-H226 lung
NCI-H322M lung = system: NCI-H322M lung
HOP-62 NSCLC = system: HOP-62 NSCLC
NCI-H460 lung = system: NCI-H460 lung
HOP-92 NSCLC = system: HOP-92 NSCLC
NCI-H522 lung = system: NCI-H522 lung
A549/ATCC NSCLC = system: A549/ATCC NSCLC
786-0 renal = system: 786-0 renal
COLO 205 colon = system: COLO 205 colon

Measured: growth

Cn1c(SCC(=O)c2ccco2)nc2ccccc2c1=O
inactive: NCI-H23 lung 97.4% | NCI-H226 lung 79.5% | NCI-H322M lung 91.8% | HOP-62 NSCLC 99.7% | NCI-H460 lung 101% | HOP-92 NSCLC 90.6% | NCI-H522 lung 101% | A549/ATCC NSCLC 108% | 786-0 renal 110% | COLO 205 colon 118%

CCN1CCN(c2ccc(NC(=O)Nc3ccc4c(ccn4-c4ccnc(C(=O)NC)c4)c3)cc2C(F)(F)F)CC1
inactive: NCI-H23 lung 81.8% | NCI-H226 lung 92.8% | NCI-H322M lung 85.5% | HOP-62 NSCLC 79.1% | NCI-H460 lung 75.6% | HOP-92 NSCLC 84.7% | NCI-H522 lung 105% | A549/ATCC NSCLC 91.3% | 786-0 renal 10.3% | COLO 205 colon 97.9%

O=C1Nc2ccc(F)cc2/C1=C\C(=O)c1ccc(NS(=O)(=O)c2ccccc2)cc1
inactive: NCI-H23 lung 84.3% | NCI-H226 lung 95.6% | NCI-H322M lung 93.8% | HOP-62 NSCLC 103% | NCI-H460 lung 101% | HOP-92 NSCLC 82.7% | NCI-H522 lung 70.2% | A549/ATCC NSCLC 97.4% | 786-0 renal 98.6% | COLO 205 colon 113%

O=c1[nH][nH]c(-c2ccc(F)cc2)c1-c1nc2ccccc2s1
inactive: NCI-H23 lung 89.9% | NCI-H226 lung 82.3% | NCI-H322M lung 88.7% | HOP-62 NSCLC 89.4% | NCI-H460 lung 92.2% | HOP-92 NSCLC 77.1% | NCI-H522 lung 92.9% | A549/ATCC NSCLC 111% | 786-0 renal 107% | COLO 205 colon 113%

COc1ccc(-c2cc(-c3ccc(N(C)C)cc3)n3c(n2)nc2ccccc23)cc1
inactive: NCI-H23 lung 68% | NCI-H226 lung 60.8% | NCI-H322M lung 82.2% | HOP-62 NSCLC 77.9% | NCI-H460 lung 53.3% | NCI-H522 lung 17.7% | A549/ATCC NSCLC 38.6% | 786-0 renal 42.8% | COLO 205 colon 59.4%
active: HOP-92 NSCLC -5.95%

C=C(C)[C@@H]1CC[C@]2(COCCCNCCCN)CC[C@]3(C)[C@H](CC[C@@H]4[C@@]5(C)CC[C@H](O)C(C)(C)[C@@H]5CC[C@]43C)[C@@H]12
active: NCI-H23 lung -64.7% | NCI-H226 lung 4.38% | NCI-H322M lung -90.2% | HOP-62 NSCLC -51.3% | NCI-H460 lung -77.3% | HOP-92 NSCLC -76.2% | NCI-H522 lung -54.6% | A549/ATCC NSCLC -48.7% | 786-0 renal -81.3% | COLO 205 colon -65.9%

CCOC(=O)c1cccc(NC2=C(Cl)C(=O)c3nc(C)ccc3C2=O)c1
inactive: NCI-H23 lung 65.2% | NCI-H226 lung 89.5% | NCI-H322M lung 104% | HOP-62 NSCLC 112% | NCI-H460 lung 100% | HOP-92 NSCLC 108% | NCI-H522 lung 88.4% | A549/ATCC NSCLC 101% | 786-0 renal 103% | COLO 205 colon 120%

CCOP(=O)(OCC)OC[C@]12CCC(C)(C)C[C@H]1C1=CC[C@@H]3[C@@]4(C)CC[C@H](OP(=O)(OCC)OCC)C(C)(C)[C@@H]4CC[C@@]3(C)[C@]1(C)CC2
inactive: NCI-H23 lung 53.9% | NCI-H226 lung 66.1% | NCI-H322M lung 83.7% | HOP-62 NSCLC 82.9% | NCI-H460 lung 51.3% | HOP-92 NSCLC 27.9% | NCI-H522 lung 51.5% | A549/ATCC NSCLC 44.3% | 786-0 renal 66.3% | COLO 205 colon 66.6%

Cc1ccc2c(n1)C(=O)C(Cl)=C(Nc1cccc(C)c1C)C2=O
active: NCI-H23 lung -10.6% | HOP-62 NSCLC -0.0437% | HOP-92 NSCLC -1.44% | NCI-H522 lung -37.5%
inactive: NCI-H226 lung 18.7% | NCI-H322M lung 16.9% | NCI-H460 lung 36.8% | A549/ATCC NSCLC 41.5% | 786-0 renal 21.9% | COLO 205 colon 87.7%

CCCc1cc2cc(-n3nc(CC)c4c3CC(C)(C)CC4=O)cc(NC3CCC(O)CC3)c2c(=O)[nH]1 (stereo not drawn)
inactive: NCI-H23 lung 18.3% | NCI-H226 lung 13.9% | NCI-H322M lung 35.1% | HOP-62 NSCLC 15.4% | NCI-H522 lung 17.7% | A549/ATCC NSCLC 25%
active: NCI-H460 lung -12.1% | HOP-92 NSCLC -1.33% | 786-0 renal -12.4% | COLO 205 colon 8.47%

CC1=C(C)C(=O)C(Nc2ccc(C)c(C)c2)=C(Br)C1=O
inactive: NCI-H23 lung 76.9% | NCI-H226 lung 89.6% | NCI-H322M lung 102% | HOP-62 NSCLC 104% | NCI-H460 lung 99.6% | NCI-H522 lung 97.2% | A549/ATCC NSCLC 103% | 786-0 renal 105% | COLO 205 colon 116%
active: HOP-92 NSCLC 3.51%

CN1CCN(c2ccc(Nc3nc(NCCCNS(=O)(=O)c4ccc(C(F)(F)F)cc4)c4sccc4n3)cc2)CC1
inactive: NCI-H226 lung 57.9%
active: NCI-H23 lung 2.34% | NCI-H322M lung -1.68% | HOP-62 NSCLC -49.1% | NCI-H460 lung -47.8% | HOP-92 NSCLC -55.9% | NCI-H522 lung -85.6% | A549/ATCC NSCLC -12.1% | 786-0 renal -82.2% | COLO 205 colon -76%

Cc1cc(=O)[nH]c(O)c1C#N
inactive: NCI-H23 lung 100% | NCI-H226 lung 101% | NCI-H322M lung 98.1% | HOP-62 NSCLC 94.8% | NCI-H460 lung 108% | HOP-92 NSCLC 97.4% | NCI-H522 lung 101% | A549/ATCC NSCLC 103% | 786-0 renal 103% | COLO 205 colon 107%

COc1ccc(-c2cnc(NC(=O)CCCCCCNC(=O)C(O)(O)C(F)(F)F)s2)cc1
inactive: 786-0 renal 14.9%
active: NCI-H23 lung -9.04% | NCI-H226 lung 5.81% | NCI-H322M lung 8.73% | HOP-62 NSCLC 1.79% | NCI-H460 lung 0.915% | NCI-H522 lung -41.4% | A549/ATCC NSCLC -12.5% | COLO 205 colon -70.8%

CCC(=C(c1ccc(OCCN2CCCCCC2)cc1)c1ccc(OCCN2CCCCCC2)cc1)c1ccc(Cl)cc1
inactive: NCI-H23 lung 19.4% | NCI-H226 lung 52.1% | NCI-H322M lung 18% | HOP-62 NSCLC 58.2% | HOP-92 NSCLC 32.3%
active: NCI-H460 lung -39.7% | NCI-H522 lung -5.58% | A549/ATCC NSCLC -21.3% | 786-0 renal -81.1% | COLO 205 colon -57.7%

O=c1c2ccccc2cc2n1CCN=C2c1ccccc1
inactive: NCI-H23 lung 93.8% | NCI-H226 lung 96% | NCI-H322M lung 99.7% | HOP-62 NSCLC 116% | NCI-H460 lung 101% | NCI-H522 lung 98% | A549/ATCC NSCLC 102% | 786-0 renal 96.8% | COLO 205 colon 103%

Oc1ccc(-c2nc3ccc(/C(=N\N=C\c4ccc(Cl)cc4)c4ccccc4)cc3[nH]2)cc1
inactive: NCI-H23 lung 94.8% | NCI-H226 lung 80.7% | NCI-H322M lung 93.7% | HOP-62 NSCLC 100% | NCI-H460 lung 86.4% | NCI-H522 lung 74.6% | A549/ATCC NSCLC 89.2% | 786-0 renal 66.5% | COLO 205 colon 54%

COc1cc(C(=O)c2cc(C(C)=O)c3cccc(C)n23)cc(OC)c1OC
inactive: NCI-H23 lung 59.7% | NCI-H226 lung 51.6% | NCI-H322M lung 69.2% | HOP-62 NSCLC 36.7% | NCI-H460 lung 16.1% | HOP-92 NSCLC 33.5% | NCI-H522 lung 19.3% | A549/ATCC NSCLC 50.2% | 786-0 renal 47.1% | COLO 205 colon 11%

O=C(Nc1ccc(N=Cc2c(O)[nH]c3ccccc23)cc1)Nc1ccc(S(=O)(=O)Nc2ncccn2)cc1
inactive: NCI-H23 lung 27.1% | NCI-H226 lung 96.7% | NCI-H322M lung 114% | HOP-62 NSCLC 99% | NCI-H460 lung 104% | NCI-H522 lung 95% | A549/ATCC NSCLC 101% | 786-0 renal 100% | COLO 205 colon 125%

O=C(CCCCCCN1CC(=O)N2[C@@H](C3CC3)c3[nH]c4ccccc4c3C[C@H]2C1=O)NO
inactive: NCI-H23 lung 66.4% | NCI-H226 lung 95% | NCI-H322M lung 74.6% | HOP-62 NSCLC 69.6% | NCI-H460 lung 74.5% | NCI-H522 lung 24.4% | A549/ATCC NSCLC 99% | 786-0 renal 108% | COLO 205 colon 98%

CC(=O)OC[C@@]12Oc3c(cccc3-c3ccc(O)c4c3O[C@]3(COC(C)=O)C(=C4O)C(=O)C[C@H](C)[C@@H]3OC(C)=O)C(O)=C1C(=O)C[C@H](C)[C@@H]2OC(C)=O
active: NCI-H23 lung 2.54% | HOP-62 NSCLC 8.14% | NCI-H522 lung -7.22% | COLO 205 colon -3.3%
inactive: NCI-H226 lung 25.9% | NCI-H322M lung 33.1% | NCI-H460 lung 10.3% | A549/ATCC NSCLC 19.4% | 786-0 renal 27.7%

CC[C@]12C=CCN3CC[C@@]4(c5ccc(OC)cc5N(C)[C@H]4[C@@](O)(C(=O)OC)[C@@H]1OC(=O)CCN1CCc4ccccc4C1)[C@@H]32
inactive: NCI-H23 lung 81.9% | NCI-H226 lung 98.9% | NCI-H322M lung 96.1% | HOP-62 NSCLC 87.5% | NCI-H460 lung 96.8% | NCI-H522 lung 101% | A549/ATCC NSCLC 87.8% | 786-0 renal 92.7% | COLO 205 colon 74.3%

O=C1C(SCc2ccccc2)=C(Cl)CN1c1ccccc1
active: NCI-H522 lung -48.8%
inactive: NCI-H23 lung 95.6% | NCI-H226 lung 101% | NCI-H322M lung 97.3% | HOP-62 NSCLC 104% | NCI-H460 lung 102% | A549/ATCC NSCLC 106% | 786-0 renal 104% | COLO 205 colon 130%

CCOC(=O)c1c(NC(=O)c2ccc(C(F)(F)F)cc2)sc2c3c(ccc12)OCN(C)C3
active: HOP-62 NSCLC -53.2% | NCI-H460 lung -17.8% | NCI-H522 lung -60.3% | A549/ATCC NSCLC -37.9% | COLO 205 colon -22%
inactive: NCI-H23 lung 85.6% | NCI-H226 lung 97% | NCI-H322M lung 73.4% | 786-0 renal 30.8%

COc1ccc(C2CC(c3cccc(OCCCCOc4cccc(C5=NN(C(C)=O)C(c6ccc(OC)cc6)C5)c4)c3)=NN2C(C)=O)cc1 (stereo not drawn)
inactive: NCI-H23 lung 57% | NCI-H226 lung 62.3% | NCI-H322M lung 91% | HOP-62 NSCLC 71.3% | NCI-H460 lung 66.6% | NCI-H522 lung 53.2% | A549/ATCC NSCLC 68.2% | 786-0 renal 86.3% | COLO 205 colon 82.8%

Cc1ccc(/C=N/Nc2nc(Nc3ccccc3)nc(Nc3ccc(S(N)(=O)=O)cc3)n2)cc1
inactive: NCI-H23 lung 76.7% | NCI-H226 lung 79.3% | NCI-H322M lung 90.8% | HOP-62 NSCLC 86.8% | NCI-H460 lung 54.7% | NCI-H522 lung 89.5% | A549/ATCC NSCLC 83.2% | 786-0 renal 46.9% | COLO 205 colon 83.9%

CCOC(=O)Nc1ccc2c(ccn2C(=O)c2cccc(F)c2)c1
inactive: NCI-H23 lung 41.4% | NCI-H226 lung 53.5% | NCI-H322M lung 61.8% | HOP-62 NSCLC 35.2% | NCI-H460 lung 14.8% | A549/ATCC NSCLC 47.6% | 786-0 renal 57.5%
active: NCI-H522 lung 0.367% | COLO 205 colon -3.54%

From PubChem BioAssay (NCI)
